The text below walks through data of PubChem BioAssay AID2061306 (National Center for Advancing Translational Sciences (NCATS), 2025).

Records with an inconclusive call do not appear. Activity calls are given as the source filed them. Calls follow the shape of the dose curve; as a rule, active = well fitted inhibition curve with a large enough effect; inconclusive = small, poorly fitted or top-dose-only effect; inactive = flat fitted curve, though single readings scatter.

The nature of the experiment: Identification of antibody-drug conjugate (ADC) payloads which are substrates of ATP-binding cassette drug efflux transporters: ABCB1-HEK293-pcDNA cell line. As to conditions: HEK293 empty-vector (pcDNA) control viability, CellTiter-Glo, 48 h. From the text:
Antibody-drug conjugates (ADCs) feature an antibody recognizing a specific protein joined to a potent toxic payload. Numerous antibody-drug conjugates have received FDA approval; however, clinical resistance arises. Resistance mechanisms include decreased expression or mutation of the antibody target, impaired payload release, or increased expression of ATP-binding cassette (ABC) efflux transporters associated with multidrug resistance. We therefore sought to characterize the interaction of ABC multidrug transporters with ADC payloads. We performed a high-throughput screen with 27 common ADC payloads using cells lines expressing ABC transporters P-glycoprotein (P-gp, encoded by ABCB1) or ABCG2 (encoded by ABCG2). Confirmatory assays were also performed using cells transfected to express P-gp, ABCG2, or MRP1 (encoded by ABCC1). Several commonly used ADC payloads were substrates of P-gp, including calicheamicin gamma1, monomethyl auristatin E, DM1, and DM4. All the pyrrolobenzodiazepines tested - SJG136, SGD-1882, SG2057, and SG3199 - were substrates of P-gp, ABCG2, and MRP1. […] These findings highlight the risk of transporter-mediated resistance with certain ADC payloads and underscore the importance of selecting payloads that evade ABC transporter recognition in future ADC development.
HEK-293 cells were transfected with empty vector (pcDNA) or vector containing the human ABCB1 (MDR-19), ABCG2 (R-5), or ABCC1 gene (MRP1) and were maintained in EMEM with 2 mg/mL G418 added to maintain transporter expression. The HeLa derivative KB-3-1 and the P-gp overexpressing KB-8-5-11 subline were maintained in DMEM; KB-8-5-11 additionally received 100 ng/mL colchicine. H460 parental cells were obtained from the Division of Cancer Treatment and Diagnosis Tumor Repository, National Cancer Institute at Frederick, MD and were cultured in RPMI. The ABCG2 expressing subline H460 MX20 was generated by selecting H460 cells in 20 nM mitoxantrone. Media in all cases was supplemented with 10% FBS and 1% penicillin-streptomycin. We explored 27 common ADC payloads, in two orthogonal, paired cell line sets-a drug selected and transfected set for each transporter--to identify substrates of the ABC transporters P-gp and ABCG2. Compounds were sourced from Levena Biopharma (San Diego, CA), Selleck Chem (Houston, TX), ChemieTek (Indianapolis, IN), or Microsource Discovery Systems (Gaylordsville, CT). Screening was performed as previously described. Briefly, cells were plated at a density of 500 cells/well in 1536 well plates with compounds added using a 1536-head pin tool (Kalypsys, San Diego CA). Cells were incubated with cytotoxic drugs and processed with CellTiter Glo reagent (Promega, Madison, WI) to determine viability after 48 hours. […]
As for `CC[C@@]1(O)C(=O)OCc2c1cc1n(c2=O)Cc2cc3ccccc3nc2-1`, the Potency is 11.8 nM (active). The figure for `COc1cccc2c1C(=O)c1c(O)c3c(c(O)c1C2=O)C[C@@](O)(C(=O)CO)CC3OC1CC(N2CCOC(OC)C2)C(O)C(C)O1` (some centres undefined) is 1.7 nM (active). Under `CC[C@H](C)[C@H](NC(=O)[C@H]1CCCCN1C)C(=O)N(C)[C@H](C[C@@H](OC(C)=O)c1nc(C(=O)N[C@@H](Cc2ccccc2)C[C@H](C)C(=O)O)cs1)C(C)C` stands 1.3 nM (active); under `COc1cc2cc(C(=O)N3C[C@@H](CCl)c4c3cc(O)c3ccccc43)[nH]c2c(OC)c1OC`, 1.5 nM (active).
